The panel holds about 83,000 compounds, 20% with a hit somewhere; the sample as a whole holds those more often.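 Compound tested at a single concentration for 48 hours in 96-well plates; a percent growth value below 10 was scored as active.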 The source made the active and inactive calls.
Tested on: HL-60(TB) leukemia
Test: NCI-60 one-dose screen, 48 h (100 = growth as untreated, 0 = no growth, -100 = all killed)
Conditions: 10 µM unless noted

SMILES | growth
CCOc1ccccc1/C=N/Nc1nc2ccccc2o1 | 98.6% (inactive)
N#Cc1c(-c2ccccc2)nc(SCC(=O)N2CCN(c3ccccc3)CC2)[nH]c1=O | 62.5% (inactive)
COc1ccc(CSc2nc3cc(OC)c(OC)cc3c(=O)n2-c2ccc(Cl)cc2)cc1 | 104% (inactive)
CN(C)CC1C(=O)O[C@H]2[C@H]1CC/C(COC(=O)NCc1ccc(Cn3c(=O)sn(CCCI)c3=O)cc1)=C\CC[C@@]1(C)O[C@@H]21 (stereo not given in full) | -36.5% (active)
CCCn1c(=S)sc2c(Cl)nc(C)nc21 | 130% (inactive)
NC(=N\N=C/Cc1ccccc1)/C(N)=N\N=C\Cc1ccccc1 | 70.8% (inactive)
CCCCCCCC/C=C\CCCCCCCCOc1ccccc1CC(=O)NCC[N+]1(C)CCOCC1 | 67.2% (inactive)
NS(=O)(=O)c1ccc(CCN=C=S)cc1 | -2.31% (active)
NC(=S)NN=C1CCCCC1 | 74.1% (inactive)
Cn1nc(-c2ccccc2)c2c(-c3ccccc3)onc2c1=O | 1.23% (active)
COc1ccc(NS(=O)(=O)c2ccc(C)cc2)c([N+](=O)[O-])c1 | 90.7% (inactive)
CCOC(=O)c1sc(NC(=O)COc2cccc(/C=C3\Cc4ccc(Cl)cc4C3=O)c2)nc1C | 120% (inactive)
CN[C@@H](C)C(=O)N[C@H]1CCS[C@H]2CC(C)(C)[C@@H](C(=O)N[C@H]3c4ccccc4C[C@H]3OCC#CC#CCO[C@@H]3Cc4ccccc4[C@@H]3NC(=O)[C@H]3N4C(=O)[C@@H](NC(=O)[C@H](C)NC)CCS[C@H]4CC3(C)C)N2C1=O | -47.4% (active)
N#Cc1c(-c2ccccc2)nc2c(c(-c3ccccc3)nn2-c2ccccc2)c1-c1ccc(N2CCOCC2)cc1 | 65.4% (inactive)
N#CC(C#N)N=Nc1cc(Cl)ccc1Cl | 85.2% (inactive)
CC(C)(C)c1cc(C(C)(C)C)cc(S(=O)(=O)Nc2cc3ccccc3cc2C(=O)NCCN)c1 | -19.8% (active)
COC(=O)C1C2CC3c4[nH]c5cc(OC)ccc5c4CCN3CC2CC(OC2CCCCO2)C1OC (stereo not given) | 98.7% (inactive)
COc1cc(Nc2ncc(F)c(Nc3ccc4c(n3)NC(=O)C(C)(C)O4)n2)cc(OC)c1OC | 103% (inactive)
CCN(CC)Cc1cc(Nc2c3ccc(Cl)cc3nc3c(C)cccc23)ccc1O | -19.7% (active)
CC(C)(C)c1ccc(C(O)CCCN2CCC(C(O)(c3ccccc3)c3ccccc3)CC2)cc1 (stereo not given) | -51.9% (active)

SMILES | growth
CC(=O)Nc1cscc1NC(C)=O | 96.7% (inactive)
CC1(C)C(=O)/C(=C\c2cccnc2)C[C@]2(C)[C@H]3CC=C4[C@@H]5C[C@@](C)(C(=O)O)CC[C@]5(C)CC[C@@]4(C)[C@]3(C)CC[C@@H]12 | 104% (inactive)
Nc1cc(C(=O)O)cc(C(=O)O)c1 | 90.2% (inactive)
COc1cc(/C=C/C(=O)c2c(C)oc3nc[nH]c(=O)c23)ccc1O | 117% (inactive)
CC[C@]1(O)C[C@@H]2CN(CCc3c([nH]c4ccccc34)[C@@](C(=O)OC)(c3cc4c(cc3OC)N(C)[C@H]3[C@@](O)(C(=O)OC)[C@H](OC(C)=O)[C@]5(CC)C=CCN6CC[C@]43[C@@H]65)C2)C1 | -7.59% (active)
O=C(Nc1ccc2ncnc(Nc3ccc(F)c(Cl)c3)c2c1)c1cccs1 | 89.7% (inactive)
O=C1c2cccnc2C(=O)c2c1c(C(=O)OCCN1CCOCC1)c1ccccn21 | -36.4% (active)
Nn1c(SCC(=O)Nc2cc(Cl)c(Cl)cc2Cl)nnc1-c1cc(F)c(Cl)cc1Cl | 92% (inactive)
O=C(CCc1nnc(Cn2cncn2)o1)c1nc2ccccc2[nH]1 | 108% (inactive)
CC1(C)CCC(S(=O)(=O)c2ccc3c(c2)/C(=N\O)c2cc(S(=O)(=O)N4CCN(c5ccc(F)cc5O)CC4)ccc2-3)CC1 | -70.7% (active)
COc1ccc(NC(=O)c2ccc(-c3ccccc3)cc2)c(C(N)=O)c1 | 61.7% (inactive)
COC(=O)CCCCCCCCC1(C)C=CC(C(C)O)=CC1 (stereo not given) | 99.4% (inactive)
C=C1C(=O)O[C@H]2[C@H]1CC/C(COC(=O)c1cc3cc(F)ccc3[nH]1)=C\CC[C@@]1(C)O[C@@H]21 | -32.6% (active)
CCC(Br)(CC)C(=O)c1ccc(OCC(=O)O)c(Cl)c1Cl | 111% (inactive)
OC1CCCc2ccccc21 (stereo not given) | 98.4% (inactive)
COc1c(C2CC(=O)Nc3c2cnn3Cc2ccco2)cc2c(c1OC)OCO2 (stereo not given) | -25.8% (active)
CCC(C)NCc1ccccc1 (stereo not given) | 94.6% (inactive)
Oc1ccc(O)cc1 | 48.4% (inactive)
C=C1c2c(C)nn(-c3ccc(N)cc3)c2N(C)C23CC1C1(C)c4c(C)nn(-c5ccc(N)cc5)c4N(C)C(C)(CC12)C3 (stereo not given) | 55.7% (inactive)
CC(C)Cc1ccc(C(C)C(=O)NCc2ccc(Cn3c(=O)sn(-c4ccc(Cl)cc4)c3=O)cc2)cc1 (stereo not given) | 95.8% (inactive)

Reference: PubChem BioAssay (NCI)
